Data as given in PubChem BioAssay.
The source made the active and inactive calls.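 Rule for the calls: active = membrane potential signal rise above negative control mean plus 3 SD in both duplicates, also active in the earlier TRPC4 screen; inactive = the rest.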

target: Short transient receptor potential channel 6 (Mus musculus) (UniProt Q61143); assay: TRPC6 opening by TRPC4 activator hits – cell-based, HEK293, membrane potential dye, duplicate, selectivity assay for TRPC4 activator project, confirmation (AID 434950); settings: HEK293 TRPC6, membrane potential fluorescence, at 10 µM; activation: stronger effect = higher value; outcome: activation
Sequence (Q61143 whole entry, looked up): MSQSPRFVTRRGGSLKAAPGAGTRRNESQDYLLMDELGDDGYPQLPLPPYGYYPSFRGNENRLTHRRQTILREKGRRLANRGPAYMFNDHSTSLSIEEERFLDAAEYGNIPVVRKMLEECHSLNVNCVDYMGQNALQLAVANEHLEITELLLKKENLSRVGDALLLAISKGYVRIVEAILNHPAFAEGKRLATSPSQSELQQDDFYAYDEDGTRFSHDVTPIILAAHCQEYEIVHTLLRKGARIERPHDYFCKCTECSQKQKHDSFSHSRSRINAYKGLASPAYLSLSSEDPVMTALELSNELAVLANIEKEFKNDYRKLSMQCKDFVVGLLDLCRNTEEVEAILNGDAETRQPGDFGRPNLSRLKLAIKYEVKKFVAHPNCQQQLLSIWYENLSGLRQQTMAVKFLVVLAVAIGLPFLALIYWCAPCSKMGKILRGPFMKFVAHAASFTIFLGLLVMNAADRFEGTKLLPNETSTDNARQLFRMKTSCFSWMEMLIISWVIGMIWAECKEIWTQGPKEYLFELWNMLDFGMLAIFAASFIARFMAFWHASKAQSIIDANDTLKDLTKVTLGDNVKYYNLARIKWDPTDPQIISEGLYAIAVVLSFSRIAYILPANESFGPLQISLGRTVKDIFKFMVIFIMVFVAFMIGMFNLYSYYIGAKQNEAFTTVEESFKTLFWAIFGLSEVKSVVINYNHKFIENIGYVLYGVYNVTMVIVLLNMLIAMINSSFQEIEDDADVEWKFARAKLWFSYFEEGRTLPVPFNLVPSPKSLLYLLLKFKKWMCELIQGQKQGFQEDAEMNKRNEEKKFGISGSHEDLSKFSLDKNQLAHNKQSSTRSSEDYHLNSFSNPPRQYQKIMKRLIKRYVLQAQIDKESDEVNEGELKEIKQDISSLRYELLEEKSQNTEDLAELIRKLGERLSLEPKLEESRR

SMILES	outcome
Cc1ccsc1C(=O)C1CCCN(Cc2ccccc2O)C1 (centres undefined)	inactive
COc1ccc(C[C@@H]2c3cc(O)c(OC)cc3CCN2C)cc1O	inactive
CCC1=Nc2cc(C(=O)N3CCC4(CC3)OCCO4)ccc2Sc2ccc(C)cc21	inactive
Cc1ccc(CN2C3CCCC2CC(NC(=S)NCc2ccccc2)C3)cc1 (centres undefined)	inactive
COc1ccc(Br)cc1CN1CCN(C(=O)Cc2ccccc2)CC1	inactive
CC(C)CN(CC(C)C)c1ccc(C=C2C(=O)NC(=S)NC2=O)cc1[N+](=O)[O-]	inactive
CCOC(=O)C1(CCc2ccccc2)CCN(Cc2cccc3c2OCO3)CC1	inactive
COc1ccc(CN2CCCC(C(=O)c3sccc3C)C2)cc1O (centres undefined)	inactive
CCN1CCN(Cc2cc(Br)ccc2O)CC1	inactive
CCN(CC)c1ccc([N+](=O)[O-])c2cccnc12	inactive
CN(CCOc1ccc(C=C2C(=O)NC(=O)NC2=O)cc1)c1ccccn1	inactive
CCN(CC)CC(=O)Nc1ccc(Cl)cc1C(=O)c1ccccc1	inactive
COc1cccc(O)c1CN1CCCC(C(=O)c2sccc2C)C1 (centres undefined)	inactive
CCC1=Nc2cc(C(=O)N3CCC4(CC3)OCCO4)ccc2Sc2ccc(Br)cc21	inactive
COc1ccc2[nH]cc(CCN(C)C)c2c1	inactive
CC(=O)OC1(c2ccccc2)CCN(C2CCCCC2)CC1C (centres undefined)	inactive
CCOC(=O)C1(c2ccccc2)CCN(CC(=O)Nc2ccc(C)cc2)CC1	inactive
COc1ccc(O)c(CN2CCCC(C(=O)c3sccc3C)C2)c1 (centres undefined)	inactive
Clc1ccc(OCC#CCN2CCCC2)cc1	inactive
